Assay results taken from the supplement of paper PMC10849652.
Of roughly 7,900 targets only a part is listed; those with a hit were picked by preference. About 0.6% of all pairs of compound and target were hits. Unmarked numbers belong to inactive results.

Compound: c1cn2cc(-c3ccc4cn[nH]c4c3)nc(Nc3ccc(N4CCOCC4)cc3)c2n1 [entospletinib]
Assay: log2 fold change, soluble protein after heating vs DMSO (PISA); higher = thermal stabilisation; K562 cells, 10 uM, 30 min; active = over 0.2 and 3.5 SD of the protein, either way, in both replicates (recomputed)
In short: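 Aliquots of K562 cells (2×10^6 cells/mL) treated with 10 μM compound for 30 min were heated for 3 min over 48°C-58°C. After pooling and extraction in PBS with 0.5% NP-40 at 4°C, soluble protein from a 21,000xg, 90 min spin was quantified by TMTpro 16plex LC-MS/MS with channel sums equalised. Thermal stability is expressed against control samples, from duplicates, as a log2 fold change.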

Sequence of UniProt P12956 (P12956 whole entry, looked up): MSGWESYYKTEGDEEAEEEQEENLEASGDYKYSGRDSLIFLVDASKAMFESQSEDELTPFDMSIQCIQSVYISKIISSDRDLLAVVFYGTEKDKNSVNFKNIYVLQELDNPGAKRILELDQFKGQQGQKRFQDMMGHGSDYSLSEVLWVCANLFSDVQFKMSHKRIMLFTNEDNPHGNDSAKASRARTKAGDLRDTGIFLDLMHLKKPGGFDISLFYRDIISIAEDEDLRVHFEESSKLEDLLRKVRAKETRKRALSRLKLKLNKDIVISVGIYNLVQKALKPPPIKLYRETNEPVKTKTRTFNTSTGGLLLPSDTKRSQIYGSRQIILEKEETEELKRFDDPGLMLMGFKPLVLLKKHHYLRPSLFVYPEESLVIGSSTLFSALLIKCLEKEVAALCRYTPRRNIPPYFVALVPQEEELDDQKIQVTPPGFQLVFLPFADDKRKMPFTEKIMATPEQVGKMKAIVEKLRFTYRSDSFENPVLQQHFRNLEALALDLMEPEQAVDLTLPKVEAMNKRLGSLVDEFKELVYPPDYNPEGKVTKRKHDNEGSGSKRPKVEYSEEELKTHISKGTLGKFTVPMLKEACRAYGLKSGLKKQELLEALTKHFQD
Sequence of UniProt Q9HAD4 (Q9HAD4 whole entry, looked up): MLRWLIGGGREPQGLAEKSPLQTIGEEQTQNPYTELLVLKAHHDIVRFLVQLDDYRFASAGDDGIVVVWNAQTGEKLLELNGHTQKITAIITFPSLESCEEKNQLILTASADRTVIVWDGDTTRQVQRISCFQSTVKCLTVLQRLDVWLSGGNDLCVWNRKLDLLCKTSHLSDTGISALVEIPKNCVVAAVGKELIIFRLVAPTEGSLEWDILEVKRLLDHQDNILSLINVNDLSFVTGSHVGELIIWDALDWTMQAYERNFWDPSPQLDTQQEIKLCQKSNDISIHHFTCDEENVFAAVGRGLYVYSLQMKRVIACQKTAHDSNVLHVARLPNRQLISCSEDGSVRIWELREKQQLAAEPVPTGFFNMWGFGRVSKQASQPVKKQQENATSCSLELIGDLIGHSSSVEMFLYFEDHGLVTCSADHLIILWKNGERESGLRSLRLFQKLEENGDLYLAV
Sequence of UniProt O75674 (O75674 whole entry, looked up): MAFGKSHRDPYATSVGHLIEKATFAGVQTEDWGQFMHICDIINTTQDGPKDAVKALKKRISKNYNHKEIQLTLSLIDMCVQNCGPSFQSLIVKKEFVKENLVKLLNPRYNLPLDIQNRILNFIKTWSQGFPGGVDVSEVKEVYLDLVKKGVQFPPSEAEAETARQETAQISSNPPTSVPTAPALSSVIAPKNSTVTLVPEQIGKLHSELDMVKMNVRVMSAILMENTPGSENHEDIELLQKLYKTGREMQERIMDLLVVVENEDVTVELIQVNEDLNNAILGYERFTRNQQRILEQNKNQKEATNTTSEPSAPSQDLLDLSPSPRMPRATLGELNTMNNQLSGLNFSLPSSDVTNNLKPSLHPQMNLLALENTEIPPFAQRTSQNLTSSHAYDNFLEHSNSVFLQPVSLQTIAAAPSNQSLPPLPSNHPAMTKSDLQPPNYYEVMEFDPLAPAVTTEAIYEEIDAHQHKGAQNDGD
Sequence of UniProt Q7Z3J2 (Q7Z3J2 whole entry, looked up): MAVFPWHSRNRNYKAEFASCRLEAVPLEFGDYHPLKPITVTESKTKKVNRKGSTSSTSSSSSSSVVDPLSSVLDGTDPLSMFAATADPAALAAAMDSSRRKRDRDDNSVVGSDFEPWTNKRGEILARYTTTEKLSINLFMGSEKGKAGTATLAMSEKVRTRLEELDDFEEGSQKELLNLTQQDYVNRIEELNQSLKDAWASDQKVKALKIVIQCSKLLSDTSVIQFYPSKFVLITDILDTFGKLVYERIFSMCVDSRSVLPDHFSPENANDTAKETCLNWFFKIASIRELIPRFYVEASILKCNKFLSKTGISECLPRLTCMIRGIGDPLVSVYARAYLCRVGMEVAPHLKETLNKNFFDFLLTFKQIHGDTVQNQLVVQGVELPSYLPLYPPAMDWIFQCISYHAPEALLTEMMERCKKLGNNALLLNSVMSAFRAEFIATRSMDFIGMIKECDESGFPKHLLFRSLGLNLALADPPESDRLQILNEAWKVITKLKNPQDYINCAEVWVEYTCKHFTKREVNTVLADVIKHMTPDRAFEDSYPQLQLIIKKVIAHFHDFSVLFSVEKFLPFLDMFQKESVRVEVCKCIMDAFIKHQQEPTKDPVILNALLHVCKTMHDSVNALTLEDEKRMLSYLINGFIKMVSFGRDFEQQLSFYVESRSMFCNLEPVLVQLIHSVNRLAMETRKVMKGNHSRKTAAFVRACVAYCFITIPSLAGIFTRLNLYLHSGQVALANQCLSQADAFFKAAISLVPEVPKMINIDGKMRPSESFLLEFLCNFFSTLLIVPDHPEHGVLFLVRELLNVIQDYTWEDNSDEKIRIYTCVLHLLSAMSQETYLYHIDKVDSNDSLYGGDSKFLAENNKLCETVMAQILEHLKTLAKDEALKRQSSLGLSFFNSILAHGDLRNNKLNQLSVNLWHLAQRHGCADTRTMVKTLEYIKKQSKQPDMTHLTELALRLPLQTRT
Sequence of UniProt Q53S58 (Q53S58 whole entry, looked up): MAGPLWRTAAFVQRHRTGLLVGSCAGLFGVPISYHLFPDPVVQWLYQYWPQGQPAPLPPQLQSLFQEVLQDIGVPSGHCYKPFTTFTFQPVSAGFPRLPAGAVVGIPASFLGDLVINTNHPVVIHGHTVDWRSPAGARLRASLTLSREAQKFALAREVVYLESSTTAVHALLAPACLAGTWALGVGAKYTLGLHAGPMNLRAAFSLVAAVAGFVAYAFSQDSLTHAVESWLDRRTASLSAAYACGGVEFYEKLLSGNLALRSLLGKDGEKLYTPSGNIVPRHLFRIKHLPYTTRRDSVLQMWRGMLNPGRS
Sequence of UniProt O43156 (O43156 whole entry, looked up): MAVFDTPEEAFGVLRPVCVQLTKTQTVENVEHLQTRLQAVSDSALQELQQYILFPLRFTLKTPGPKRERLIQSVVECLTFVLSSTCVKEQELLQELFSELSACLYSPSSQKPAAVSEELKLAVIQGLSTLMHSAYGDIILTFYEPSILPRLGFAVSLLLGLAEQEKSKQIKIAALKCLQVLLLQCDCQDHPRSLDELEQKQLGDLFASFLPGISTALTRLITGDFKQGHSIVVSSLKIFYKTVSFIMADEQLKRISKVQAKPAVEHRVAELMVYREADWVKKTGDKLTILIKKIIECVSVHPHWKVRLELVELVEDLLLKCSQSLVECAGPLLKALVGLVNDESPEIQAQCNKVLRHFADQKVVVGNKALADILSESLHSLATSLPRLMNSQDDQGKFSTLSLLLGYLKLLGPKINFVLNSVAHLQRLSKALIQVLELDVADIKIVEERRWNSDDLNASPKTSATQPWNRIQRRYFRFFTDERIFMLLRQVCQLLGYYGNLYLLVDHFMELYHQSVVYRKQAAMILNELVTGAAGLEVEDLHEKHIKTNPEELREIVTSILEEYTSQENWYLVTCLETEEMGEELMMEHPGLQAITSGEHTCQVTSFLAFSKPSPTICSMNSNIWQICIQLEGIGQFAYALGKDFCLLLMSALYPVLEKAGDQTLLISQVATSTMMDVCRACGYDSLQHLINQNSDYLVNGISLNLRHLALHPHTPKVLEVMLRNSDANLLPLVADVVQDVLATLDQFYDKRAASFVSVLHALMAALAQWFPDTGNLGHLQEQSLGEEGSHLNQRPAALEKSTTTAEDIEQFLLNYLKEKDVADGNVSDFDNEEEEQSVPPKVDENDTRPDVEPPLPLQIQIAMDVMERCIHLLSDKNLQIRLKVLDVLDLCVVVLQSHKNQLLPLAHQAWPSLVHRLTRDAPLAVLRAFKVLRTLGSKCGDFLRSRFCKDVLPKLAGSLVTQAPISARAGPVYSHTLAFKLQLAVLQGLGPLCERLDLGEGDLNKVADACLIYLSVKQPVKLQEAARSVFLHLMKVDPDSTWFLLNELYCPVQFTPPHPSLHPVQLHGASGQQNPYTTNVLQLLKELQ
Sequence of UniProt Q9BXJ8 (Q9BXJ8 whole entry, looked up): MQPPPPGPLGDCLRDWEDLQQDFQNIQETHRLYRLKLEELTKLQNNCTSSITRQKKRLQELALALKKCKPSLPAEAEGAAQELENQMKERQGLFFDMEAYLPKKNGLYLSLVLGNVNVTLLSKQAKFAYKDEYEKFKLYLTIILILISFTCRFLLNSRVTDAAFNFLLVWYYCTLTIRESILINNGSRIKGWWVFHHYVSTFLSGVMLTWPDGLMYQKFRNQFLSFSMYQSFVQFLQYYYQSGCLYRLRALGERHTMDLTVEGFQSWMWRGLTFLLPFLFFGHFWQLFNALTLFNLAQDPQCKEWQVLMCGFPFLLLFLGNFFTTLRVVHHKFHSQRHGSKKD
Sequence of UniProt Q9Y5Z9 (Q9Y5Z9 whole entry, looked up): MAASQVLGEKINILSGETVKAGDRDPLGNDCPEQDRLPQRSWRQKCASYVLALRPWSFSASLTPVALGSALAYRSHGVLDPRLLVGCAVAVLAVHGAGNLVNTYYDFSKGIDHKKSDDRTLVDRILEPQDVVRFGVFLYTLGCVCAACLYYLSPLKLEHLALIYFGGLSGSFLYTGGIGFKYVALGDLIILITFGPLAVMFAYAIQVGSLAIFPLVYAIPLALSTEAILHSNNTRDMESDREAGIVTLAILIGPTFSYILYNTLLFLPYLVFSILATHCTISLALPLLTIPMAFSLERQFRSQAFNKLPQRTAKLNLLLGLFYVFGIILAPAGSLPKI
Sequence of UniProt Q5U3C3 (Q5U3C3 whole entry, looked up): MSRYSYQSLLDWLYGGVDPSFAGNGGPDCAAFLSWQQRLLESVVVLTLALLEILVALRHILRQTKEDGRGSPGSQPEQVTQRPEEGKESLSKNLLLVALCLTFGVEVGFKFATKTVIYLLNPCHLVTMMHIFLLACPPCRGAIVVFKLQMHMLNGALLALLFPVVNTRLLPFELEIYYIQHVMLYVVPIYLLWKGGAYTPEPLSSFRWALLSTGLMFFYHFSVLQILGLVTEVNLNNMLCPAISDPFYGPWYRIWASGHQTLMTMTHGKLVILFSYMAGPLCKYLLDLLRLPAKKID

In order of rising log2 fold change:
1. UBAP2L (UniProt F8W726)  -0.078
2. UNC119B (UniProt A6NIH7)  -0.055
3. WDR41 (UniProt Q9HAD4)  -0.019
4. UBIAD1 (UniProt Q9Y5Z9)  -0.013
5. XRCC6 (UniProt P12956)  0
6. XPO5 (UniProt Q9HAV4)  0.001
7. WRB (UniProt O00258)  0.005
8. TMEM164 (UniProt Q5U3C3)  0.007
9. VPS35L (UniProt Q7Z3J2)  0.011
10. TMEM177 (UniProt Q53S58)  0.02
11. WASHC2A (UniProt Q641Q2)  0.03
12. TOM1L1 (UniProt O75674)  0.038
13. UTP14A (UniProt Q9BVJ6)  0.042
14. TRIM4 (UniProt Q9C037)  0.089
15. TTI1 (UniProt O43156)  0.1

For TMEM120A (UniProt Q9BXJ8), the log2 fold change was -0.404 (active).
